Data taken from the supplement of paper PMC6555819.

Tests used:
Experiment in all cases: PBM binding z-score (relative to random genomic background probes); higher = stronger binding; sequences stand for … in GC…GCGATTGACAGCGTAGAATGAAGG
[1] = test system: FXR:RXRa (NR concentration 270 nM, RXRa partner concentration 90 nM)
Summary of the method: (§1)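 Scanned fluorescence from custom Agilent 4×180K protein-binding microarrays was regression-normalized. Binding z-scores use random background probes as reference. Ligand-free nuclear receptor dimers were incubated on the arrays for 1 h and detected with antibodies against each partner (one per run).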

[2] = test system: LXRa:RXRa (NR concentration 270 nM, RXRa partner concentration 90 nM)
Summary of the method: as §1

[3] = test system: LXRa homodimer (NR concentration 270 nM)
Summary of the method: as §1

[4] = test system: LXRb:RXRa (NR concentration 270 nM, RXRa partner concentration 90 nM)
Summary of the method: as §1

[5] = test system: LXRb homodimer (NR concentration 270 nM)
Summary of the method: as §1

[6] = test system: PPARa:RXRa (NR concentration 270 nM, RXRa partner concentration 90 nM)
Summary of the method: as §1

[7] = test system: PPARg:RXRa (NR concentration 180 nM, RXRa partner concentration 90 nM)
Summary of the method: as §1

[8] = test system: PPARg:RXRa 270nM:90nM, anti-RXR (NR concentration 270 nM, RXRa partner concentration 90 nM)
Summary of the method: as §1

[9] = test system: PPARg:RXRa 30nM:10nM, anti-RXR (NR concentration 30 nM, RXRa partner concentration 10 nM)
Summary of the method: as §1

[10] = test system: PPARg:RXRa 90nM:30nM, anti-RXR (NR concentration 90 nM, RXRa partner concentration 30 nM)
Summary of the method: as §1

[11] = test system: PPARg:RXRa DBDmut IVT, anti-RXR (DBD mutation: RXRa K156A/R161A, NR concentration 270 nM, RXRa partner concentration 90 nM)
Summary of the method: as §1

[12] = test system: PPARg:RXRa IVT, anti-PPARg (NR concentration 270 nM, RXRa partner concentration 90 nM)
Summary of the method: as §1

[13] = test system: PPARg DBDmut:RXRa IVT, anti-PPARg (DBD mutation: PPARg1 K132A/R137A, NR concentration 270 nM, RXRa partner concentration 90 nM)
Summary of the method: as §1

[14] = test system: PPARg DBDmut IVT, anti-PPARg (DBD mutation: PPARg1 K132A/R137A, NR concentration 270 nM)
Summary of the method: as §1

[15] = test system: PPARg homodimer (NR concentration 180 nM)
Summary of the method: as §1

[16] = test system: PXR:RXRa (NR concentration 270 nM, RXRa partner concentration 90 nM)
Summary of the method: as §1

[17] = test system: PXR homodimer (NR concentration 270 nM)
Summary of the method: as §1

[18] = test system: RARa:RXR (NR concentration 270 nM, RXRa partner concentration 90 nM)
Summary of the method: as §1

[19] = test system: RARa homodimer (NR concentration 270 nM)
Summary of the method: as §1

[20] = test system: RARb:RXRa (NR concentration 270 nM, RXRa partner concentration 90 nM)
Summary of the method: as §1

Row | Sequence | PBM binding z-score [1] | PBM binding z-score [2] | PBM binding z-score [3] | PBM binding z-score [4] | PBM binding z-score [5] | PBM binding z-score [6] | PBM binding z-score [7] | PBM binding z-score [8] | PBM binding z-score [9] | PBM binding z-score [10] | PBM binding z-score [11] | PBM binding z-score [12] | PBM binding z-score [13] | PBM binding z-score [14] | PBM binding z-score [15] | PBM binding z-score [16] | PBM binding z-score [17] | PBM binding z-score [18] | PBM binding z-score [19] | PBM binding z-score [20]
1 | AGAATGAGGTTAAGGTCAGGGAAACAGAATACAT | 5.36 | 4.12 | 0.675 | 3.93 | 0.526 | 5.21 | 5.25 | 5.04 | 2.44 | 4.29 | 3.24 | 4.55 | 1.51 | 0.964 | 3.35 | 3.77 | 1.59 | 4.47 | 2.44 | 4.27
2 | TGAATGTGGTTAAAGATCAGGGAACGTGGCGTCG | -0.133 | -0.264 | 0.0303 | -0.186 | 0.696 | 0.692 | 1.33 | 2.69 | 1.45 | 2.47 | -0.308 | 0.475 | 0.142 | 1.06 | 0.818 | -0.282 | -0.00828 | -0.185 | 0.484 | -0.112
3 | ATATGTAGGTTACATCCGGCTCATTCAGGCTATG | 0.486 | 2.28 | 0.223 | 1.13 | 0.756 | 3.04 | 4.81 | 3.99 | 1.57 | 3.14 | 7.66 | 6.94 | 2.85 | 2.21 | 0.844 | 0.18 | 0.0469 | 0.506 | 0.258 | 1.07
4 | CCAGACAGGTGAAAGGTAACTCAGTCTGGTACGC | 0.692 | 0.861 | -0.121 | 1.01 | -0.274 | 3.53 | 6.06 | 5.9 | 4.26 | 6.73 | 2.07 | 3.2 | 0.403 | -0.0766 | 1.36 | 0.838 | 0.027 | 1.99 | 0.208 | 1.4
5 | AGAATGAGGTTAAGATCAGGGCAACAGAATACAT | 2.64 | 2.98 | 0.329 | 2.17 | 0.282 | 3.7 | 2.57 | 2.84 | 1.29 | 2.24 | 2.97 | 3.28 | 1.36 | 0.923 | 1.05 | 2.34 | 0.694 | 2.78 | 0.44 | 2.45
6 | TCTATTAGTTGATTAGGGCCACCGAAACAGCGGA | 0.951 | 0.434 | 0.125 | 0.653 | 0.614 | 0.786 | -0.0833 | 1.9 | 3.63 | 2.7 | 1.82 | 0.608 | 0.893 | 0.609 | 0.28 | 0.517 | 0.469 | 0.615 | 1.05 | 0.596
7 | TCAGACAGGTTAAGGTAACTCAGGTACGCAGTCG | 1.49 | 2.63 | 0.305 | 1.79 | 0.039 | 1.93 | 0.858 | 2.5 | 4.03 | 3.21 | 2.56 | 0.69 | 0.624 | 0.18 | 1.1 | 1.1 | 0.461 | 1.54 | 0.655 | 1.51
8 | TGTCAAAGTTCAAACGTAACGTAAGTATCCACAC | 7.01 | 6.81 | 5.78 | 4.82 | 3 | 5.43 | 8.29 | 7.51 | 5.26 | 7.39 | 0.502 | 4.09 | 1.75 | 1.83 | 2.5 | 5.07 | 4.65 | 3.8 | 1.09 | 4.99
9 | ATATGTAGGTTATCGGGCCATTCAGTTTGCGCAT | 0.607 | 1.03 | 0.565 | 0.95 | 0.458 | 3.22 | 5.22 | 4.45 | 1.98 | 3.76 | 7.31 | 6.82 | 2.32 | 3.56 | 1.89 | 0.605 | 1.06 | 0.558 | 1.09 | 1.08
10 | CTTACAGGGTCAGCTAGGCCAGAGTAGGGACGGC | 4.5 | 2.83 | -0.519 | 2.04 | -0.147 | 4.25 | 2.76 | 3.24 | 0.782 | 2.02 | 2 | 2.59 | -0.146 | -0.1 | 0.148 | 1.88 | -0.368 | 2.75 | 0.0802 | 4.04
11 | CAGCCTAGGTCAGGGCCAGTGTAGGAGGAACGTT | 1.51 | 1.17 | -0.646 | 0.424 | -1.41 | 2.1 | 0.721 | 0.845 | -0.701 | -0.0334 | 1.13 | 1.58 | -0.0989 | -1.49 | 0.588 | 0.476 | -0.524 | 1.01 | -0.522 | 3.5
12 | TAGCCTAGGTCATGAGCCAGTATACCACGCGAAC | 4.38 | 3.4 | 0.262 | 2.43 | 0.0464 | 3.93 | 3.35 | 2.98 | 0.892 | 2.05 | 1.81 | 3.11 | -0.211 | 0.0511 | 1.45 | 1.61 | -0.537 | 2.64 | 0.534 | 3.58
13 | TCTAGATGGTCAAAGGTCACACACTCGAAATGCG | 6.69 | 5.75 | 4.06 | 5.58 | 1.37 | 6.38 | 10.2 | 8.58 | 8.53 | 9.72 | 3.19 | 5.41 | 1.82 | 1.44 | 5.45 | 6.1 | 1.7 | 7.48 | 3.63 | 4.89
14 | ATCTCTAGGAAAGACTCAGTTCAGTGAAGAACGC | 0.193 | 0.324 | 0.437 | 0.164 | 0.531 | -0.385 | -0.00135 | -0.209 | -0.24 | -0.119 | -0.0594 | -0.318 | 0.245 | 0.852 | 0.978 | 0.737 | 1.37 | 0.199 | 0.964 | 0.144
